# Source: ChEMBL document CHEMBL3988442, “University of Dundee, Small-Polar-MMV Screening Library” (2021)
# Among all 48,000 compounds or so, about 13,000 (27%) showed an effect of 50% or more. The list shows a part of the results.
# Test system: Wolbachia pipientis
# Assay: Anti-Wolbachia Cell-Based Screen
# Format: functional
# Set-up: scale not given: in the data most compounds retested in dose-response had high values
# Conditions: 5 µM
row,SMILES,Percent Effect [%]
1,CN(c1nccc(-c2cnc3sccn3c2=O)n1)C1CCCCC1,92.84
2,O=C(CC1OCCc2ccccc21)NCCn1cccc1 (configuration not stated),-19.46
3,Cc1nc[nH]c1CN1C[C@@H]2CC[C@H](C1)N(C(=O)CCc1cnn(C)c1)C2,-6.684
4,NC(=O)C1CCN(C(=O)c2ccn(-c3ccc(F)cc3)n2)C1 (configuration not stated),-7.383
5,Cc1nc(CNCC2CCCN(C(=O)OC(C)(C)C)C2)cs1 (configuration not stated),4.206
6,CCS(=O)(=O)NCCNC(C)(C)c1nc(C)cs1,-9.016
7,Cc1ccc(O)c(C(=O)N2CCCC2CC(=O)c2cnn(C)c2)c1 (configuration not stated),-14.12
8,O=C(C1CN(CC2CCOCC2)CC12CCOCC2)N1CCCC1.O=C(O)C(F)(F)F (configuration not stated),0.226
9,Cc1cc(C(=O)N2CCN(C(=O)Cc3ccccn3)CC2)c(C)s1,2.124
10,NC(=O)COc1ccc(C2NC(=O)CN2Cc2ccc(Br)cc2)cc1 (configuration not stated),110.3
11,Cc1c(CN2CCc3[nH]cnc3C2C(=O)O)[nH]c2ccc(F)cc12 (configuration not stated),4.217
12,O=S(=O)(NCCC(O)c1cccs1)c1ccccc1 (configuration not stated),2.573
13,O=C(c1nc(Cc2c[nH]c3ccccc23)no1)N1CCCCC1,107.9
14,CC(C)(O)CCc1ccc(C(=O)N2CCN(CCS(C)(=O)=O)CC2)cc1,-13.16
15,C[C@@H](NC(=O)c1ccc(Cl)cc1)c1onc(-c2cccnc2)c1C(=O)O.Cl,-10.74
16,Cn1cc(CN2CCC3(CC2)CN(C(=O)c2cnccn2)CCO3)cn1,101.7
17,CSCc1nc(CNC(=O)C2CCCN(C(=O)N(C)C)C2)cs1 (configuration not stated),1.326
18,O=C(NC1CCN(C2CC2)CC1)c1cc(Cl)ccc1-n1cnnn1,-15.3
19,CCC(CCO)NS(=O)(=O)c1ccc(Br)cn1 (configuration not stated),-13.92
20,O=C(O)C(F)(F)F.O=C(O)C(F)(F)F.O=C(O)C(F)(F)F.c1coc(CN2CCC3(CC2)COCCN(CCN2CCCC2)C3)c1,10.77
21,CC1CCCN(CCCNC(=O)c2cn(C)nc2-c2cccnc2)C1 (configuration not stated),-7.015

row,SMILES,Percent Effect [%]
1,CO[C@H]1CCN(C2CCOCC2)C[C@@H]1Cc1ccccc1.O=C(O)C(F)(F)F,-3.139
2,COCC1N(C(=O)c2ccc3c(c2)OCCCO3)[C@H]2CC[C@]1(O)CC2 (some centres not stated),106.3
3,O=C(CNC(=O)c1cnc2ccccc2c1O)NCCCn1ccnc1,9.933
4,Cc1cccc(C)c1OC1CCN(Cc2ccn(C)c(=O)c2)CC1,80.01
5,CCN1CCC(Cn2ccc3c(OC)c(OC)ccc3c2=O)C1 (configuration not stated),-8.791
6,Cc1ccc(NC2CCN(C(=O)COC3CCCCC3)CC2)nn1,112.2
7,CN(Cc1ccco1)C[C@H]1OC[C@@H]2CCN(Cc3cccnc3)C[C@@H]21.O=C(O)C(F)(F)F.O=C(O)C(F)(F)F.O=C(O)C(F)(F)F,7.341
8,CCC1CCCCN1C(=O)c1ccnc(N(C)C)c1 (configuration not stated),113.6
9,CC(O)CN1CCN(Cc2coc(-c3ccccc3Cl)n2)CC1 (configuration not stated),6.495
10,COc1ccsc1C(=O)N1CCCC1c1c(C)nn(C)c1OC (configuration not stated),-20.58
11,CNC(=O)N1CC[C@@H]2CN(Cc3ccccc3)S(=O)(=O)[C@@H]2CC1,102
12,O[C@@H]1C[C@@H](c2nc(Cc3ccccc3)no2)N(CC2CC2)C1,3.423
13,COCCN(CCOC)C(=O)NC1CCCCC1,-2.793
14,CNc1cc(C)nc(C2CN(Cc3cc[nH]n3)CCO2)c1 (configuration not stated),-11.69
15,C[C@@H]1CN(Cc2ccccn2)C[C@]12CCN(Cc1cccnc1)C2=O.O=C(O)C(F)(F)F.O=C(O)C(F)(F)F.O=C(O)C(F)(F)F,86.67
16,c1cnc(N2CCc3onc(CN4CCCC4)c3C2)cn1,88.59
17,Cn1ncc2c(N3CC(N4CCCCC4)C3)nc(C3CCCC3)nc21,6.638
18,CN(C)C(=O)Cn1cc(C(=O)N2CCCc3cccc(F)c32)nn1,105.3
19,CC(C)OCCCNC(=O)CS(=O)(=O)Cc1ccc(Cl)cc1,111.2
20,CC(NC(=O)NCCCc1n[nH]c(N)c1C#N)c1ccccc1 (configuration not stated),11.96
21,Fc1cccc(-c2nnn3c2COC(CNc2ncccn2)C3)c1 (configuration not stated),-1.841

row,SMILES,Percent Effect [%]
1,O=C(CCCNC(=O)Nc1ccc(F)cc1F)Nc1cn[nH]c1,-17.8
2,O=C1CCC(=O)N1c1nn(Cc2cccc(F)c2)cc1Cl,81.78
3,CC(C)c1nc(C2CCCN2CCS(C)(=O)=O)no1 (configuration not stated),108.9
4,CCOCC(=O)N1CCc2c(CN(C)C)nn(C(C)C)c2C1.O=C(O)C(F)(F)F,-22.21
5,CC(C)c1nnc2n1CCN(C(=O)CN1Cc3ccccc3C1=O)C2,-9.252
6,Cc1cnccc1N1CCCN(C(=O)CCCc2cn[nH]c2)CC1,11.82
7,COc1cc(NCC(c2ccccn2)N(C)C)ncn1 (configuration not stated),0.2576
8,CCC(C)(CNC(=O)Nc1nccs1)N1CCOCC1 (configuration not stated),14.58
9,COc1cccc(-c2noc3c2CN(c2nc(C)ncc2C)CC3)c1,-35.21
10,CCn1ccnc1CN1CCN(CC(=O)NC(C)(C#N)C2CC2)CC1 (configuration not stated),-16.24
11,COCCCN1CC2(CCCCN2C(=O)C2CCCCC2)CC1=O (configuration not stated),-3.805
12,O=C(C1CCOC1)N1CCC2(CC1)COCCN(Cc1ccncc1)C2.O=C(O)C(F)(F)F.O=C(O)C(F)(F)F (configuration not stated),-2.392
13,O=C(NC1CC1)c1cc(NC(=O)N2CCCC(O)C2)ccc1Cl (configuration not stated),-7.994
14,CC(C(=O)N1CCN(CCOc2ccccc2)CC1)n1cc(Cl)cn1 (configuration not stated),9.787
15,CCN(CC1CCOC1)C(=O)Nc1ccc(OC)nc1 (configuration not stated),9.48
16,N#Cc1cc(C#N)c(SCCC(=O)Nc2ccc(F)cc2)nc1N,-13.62
17,N#CC1(NC(=O)c2nccc3ccccc23)CCC2(CC1)OCCO2,0.4939
18,CN(CCc1ccccn1)c1cnn(C)c(=O)c1Br,101.4
19,CS(=O)(=O)N1CCO[C@@H]2CN(Cc3ccc(F)cc3)C[C@@H]2C1,-1.129
20,CCC(=O)N1CCC(Cc2nccnc2Nc2ccccn2)CC1,7.091
